Measured values: PubChem BioAssay (NCI)
Compounds without any hit were thinned out: in the full panel of roughly 83,000, 20% have a hit.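 Negative percent growth values reflect cell death: -40 means 40% of the cells present at the start died, and -100 means all died.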 Calls of active or inactive are those of the source.

Tested on: CCRF-CEM leukemia
Assay: NCI-60 one-dose screen, 48 h (100 = growth as untreated, 0 = no growth, -100 = all killed)
Settings: 10 µM unless noted
Description: Growth inhibition of the CCRF-CEM human tumor cell line is measured as a screen for anti-cancer activity. Cells are grown in 96 well plates and exposed to the test compound for 48 hours. Compounds are tested at a single concentration, which is 10^-5 M for most compounds. The reported endpoint is percent growth (GI% or GIPRCNT), where numbers from 0 - 100% represent growth inhibition, and numbers from -100% - 0 represent cell death. For example, a value of 40 represents 60% growth inhibition. A value of 0 means no net growth occurred over the course of the experiment. A value of -40 indicates 40% of cells at the beginning of the experiment died by the end of the experiment. A value of -100 means all cells are dead at the end of the experiment.
NCI-60 Human Tumor Cell Lines Screen was performed using the standard one-dose NCI protocol, which is described in more detail at https://dtp.cancer.gov/discovery_development/nci-60/default.htm.
Compounds with GIPRCNT values below 10 were considered active. Activity score was based on GIPRCNT using the following formula: […]
Score is 0 for GIPRCNT values of 100 or above, 50 for GIPRCNT values of 0, and 100 for GIPRCNT values of -100.

SMILES | growth
Cc1ccc(/C=C2\CN(C(=O)OC(C)(C)C)C/C(=C\c3ccc(C)cc3)C2=O)cc1 | 3.02% (active)
O=C(c1ccc(-c2ccccc2)cc1)c1ccc([N+](=O)[O-])cc1 | 89% (inactive)
CCOC(=O)c1cc(-c2ccc([N+](=O)[O-])cc2)n(-c2ccc(C(=O)O)c(O)c2)c1C | 50% (inactive)
COc1cccc(/C=C/C(=O)c2cc3c(N)c(C(=O)Nc4ccccc4)sc3nc2C)c1 | 7.86% (active)
CCOC(=O)CNP(=O)(OC[C@@H](Cc1ccccc1)NC(=O)c1cc2ccccc2s1)Oc1ccccc1 (stereo not given in full) | 86.5% (inactive)
Cc1nc(-c2ccccc2)cc2c(O)c(C(=O)NN)[nH]c(=O)c12 | 95.1% (inactive)
COc1cc(-c2cc(-c3ccc(N(C)C)cc3)nc(N3CCC(O)CC3)c2C#N)cc(OC)c1OC | 26.6% (inactive)
COc1ccc2c(c1)c(-c1noc(C(=O)c3cn(C)c4ccc(Br)cc34)n1)cn2C | 99.8% (inactive)
C=CCc1c2c(c(OC)c3ccoc13)C(=O)/C(=C/c1ccccc1OC)O2 | 37.5% (inactive)
C=C(C)[C@@H]1CC[C@]2(C(=O)NCC#CCN3CCN(C)CC3)CC[C@]3(C)[C@H](CC[C@@H]4[C@@](C)(CCC#N)[C@H](C(=C)C)CC[C@]43C)[C@@H]12 | 51.3% (inactive)
CC1=C(CCC(C)N(C)Cc2ccc(OCCCN3CCCC3)cc2)C(C)(C)CCC1 (stereo not given) | 11.1% (inactive)
CSc1nc2sc3c(c2c(=O)n1-c1ccc([N+](=O)[O-])cc1)CCCCC3 | 93.3% (inactive)
Cn1cccc1C(=O)C1C(c2cccc([N+](=O)[O-])c2)C2C3CCCCC3CN2C12C(=O)Nc1ccc(Cl)cc12 (stereo not given) | 58.6% (inactive)
N#C/C(=C\c1ccc2ccccc2c1)c1cc2ccccc2[nH]1 | 18.5% (inactive)
Cc1ccc(/C=N/Nc2nc(Nc3ccccc3)nc(-n3nc(C)cc3C)n2)cc1 | 41% (inactive)
CC(C)N1CN2C(=S)NC3C2N(C1)C(=S)N3C (stereo not given) | 94.8% (inactive)
Fc1cc2c(cc1Cl)N(c1ncnc3ccc(-c4cnc5[nH]ncc5c4)cc13)CC2 | 71.1% (inactive)
Cn1cc(-c2csc(-c3ccc(Cl)cc3)n2)c2cccnc21 | -18.8% [100 µM] (active)
COc1ccc(Cc2cc(-c3ccccc3)nn(Cc3ccccc3)c2=O)cc1OC | 43% (inactive)
O=C(/C=C/c1cn(-c2ccccc2)nc1-c1ccc([N+](=O)[O-])cc1)c1ccc(Cl)cc1 | 38% (inactive)

SMILES | growth
O=C1c2cccc(NCCN=Cc3cc(O)ccc3O)c2C(=O)c2c(NCCN=Cc3cc(O)ccc3O)cccc21 | -58.7% (active)
C=C(C)[C@@H]1CC[C@]2(C(=O)N3CCN(C)CC3)CC[C@]3(C)[C@H](CC[C@@H]4[C@@]5(C)CC(=C/c6ccncc6)/C(=N/O)C(C)(C)[C@@H]5CC[C@]43C)[C@@H]12 | 57.9% (inactive)
O=C1Nc2ccccc2[C@]12CC(c1ccccc1)=NN2 | 37.2% (inactive)
CCC(=C(c1ccc(OCCN2CCCC2)cc1)c1ccc(OCCN2CCCC2)cc1)c1ccc(Cl)cc1 | -38.7% (active)
OB(O)c1cccc(-c2nc3ccc4[nH]ncc4c3c3c2CCCC3)c1 | 32.2% (inactive)
CCN1C(=O)N(CC)C2C1NN=c1s/c(=C\c3cccc([N+](=O)[O-])c3)c(=O)n12 (stereo not given) | 10.8% (inactive)
CC(=O)N(N=Nc1ccccc1)c1cccc2ccccc12 | 79.8% (inactive)
O=C(O)CCCN1C(=O)/C(=C/C(Cl)=C/c2ccccc2)SC1=S | 2.55% (active)
c1cnc2[nH]cc(-c3csc(-c4cn(CCCN5CCOCC5)c5ccccc45)n3)c2c1 | 17.4% (inactive)
O=C(CSc1nnc2n1S(=O)(=O)c1ccccc1N2c1ccccc1)Nc1nc2ccc(F)cc2s1 | 127% (inactive)
CCc1n(Cc2ccc3ccccc3c2)cc[n+]1Cc1ccc2ccccc2c1 | 11.4% (inactive)
CN(C)c1ccc(Nc2cc(-c3cccc(OC(F)(F)F)c3)nc3ccc(N4CCCC4)cc23)cc1 | 3.82% (active)
Cc1ccc(C(C(N)=O)C(C(N)=O)c2ccccc2)cc1 (stereo not given) | 93.4% (inactive)
CC1(C)CCC(S(=O)(=O)c2ccc3c(c2)/C(=N\O)c2cc(S(=O)(=O)N4CCC(O)(c5cccc(C(F)(F)F)c5)CC4)ccc2-3)CC1 | -58.4% (active)
COc1cc2c(c(OC)c1OC)-c1ccc(OC)c(=O)cc1[C@@H](NC(=O)CCl)CC2 | 15.3% (inactive)
Cc1cc2c(O)c(-c3cc(Cl)ccc3Cl)c3sc(=O)oc3c2cc1C | 53.8% (inactive)
CCN(CC)C(=S)SC(SC(=S)N(CC)CC)C(=O)c1nnn(-c2ccc([N+](=O)[O-])cc2)c1C | 68.3% (inactive)
C/C(=N/O)c1ccc(F)cc1 | 87.2% (inactive)
CN1CCN(C(=O)c2ccc(NC(=O)Nc3ccc(-c4nc(N5CCOCC5)c5cccn5n4)cc3)cc2)CC1 | 16.9% (inactive)
Cc1nc2ncnc(Cl)c2[nH]1 | 87.7% (inactive)
